Laboratory results: PubChem BioAssay AID2566 (National Center for Advancing Translational Sciences (NCATS), 2010)
“And” between values parts separate entries of the source, which are not always exact repeats. Equal values may be shown once. Results filed as inconclusive are left out. The source made the active and inactive calls.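 How the source made its calls: active means compound that pushes labeled neuropeptide S off its receptor in a binding test; inconclusive means all other tested compounds; inactive means none, nothing was called inactive.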

biological target: Neuropeptide S receptor (Homo sapiens) (UniProt Q6W5P4); test: Confirmation Concentration-Response Assay for Antagonists of the Neuropeptide S Receptor: Radioligand Displacement, SAR for Probe; settings: CHO-hNPSR, [125I]Y10-NPS displacement, 1.5 h
Description: NIH Chemical Genomics Center [NCGC] NIH Molecular Libraries Probe Production centers Network [MLPCN] MLPCN Grant: X01-DA026210-01 Assay Submitter (PI): Heilig, Markus Alexander NCGC Assay Overview: Neuropeptide S receptor (NPSR), previously known as GPR154, is a recently de-orphanized G protein coupled receptor. Its endogenous ligand is the 20 amino acids peptide Neuropeptide S (NPS). […] NPS and its receptor are found in various tissues. Specifically they are highly expressed in brain areas that have been implicated in modulation of arousal, stress and anxiety. Central administration of NPS in mice produces an unusual profile of activity by inducing wakefulness and arousal, while at the same time suppressing anxiety. Therefore, NPSR may represent a novel drug target for the treatment of sleep and anxiety disorders. As one method of confirming the specific activity of compounds active in the primary screen (AID 1461), we developed an assay to measure the displacement of radio-labeled native ligand, NPS, from its receptor in vitro.
The assay was carried out as described (Xu et al. (2004) Neuron, 43: 487-497) with minor modification. Y10-NPS labeled with 125I was bought from NEN Perkin Elmer (Boston, MA). CHO cells stably expressing human NPSR were seeded into 24-well plates and cultured until reaching 90-95% confluency. Cells were washed with 1ml PBS once and then incubated with radioligand with or without compounds or in DMEM medium containing 0.1% bovine serum albumin at 20C for 1.5 hr. Increasing concentrations of compounds or unlabeled human NPS were used to compete with 0.15 nM [125I] Y10-NPS. Nonspecific binding was determined in the presence of 1 uM unlabeled human NPS. Cells were washed twice with cold PBS and lysed with 1 N NaOH. Bound radioactivity was counted in a liquid scintillation counter.

Neuropeptide S receptor (Homo sapiens), sequence (Q6W5P4 whole entry, looked up): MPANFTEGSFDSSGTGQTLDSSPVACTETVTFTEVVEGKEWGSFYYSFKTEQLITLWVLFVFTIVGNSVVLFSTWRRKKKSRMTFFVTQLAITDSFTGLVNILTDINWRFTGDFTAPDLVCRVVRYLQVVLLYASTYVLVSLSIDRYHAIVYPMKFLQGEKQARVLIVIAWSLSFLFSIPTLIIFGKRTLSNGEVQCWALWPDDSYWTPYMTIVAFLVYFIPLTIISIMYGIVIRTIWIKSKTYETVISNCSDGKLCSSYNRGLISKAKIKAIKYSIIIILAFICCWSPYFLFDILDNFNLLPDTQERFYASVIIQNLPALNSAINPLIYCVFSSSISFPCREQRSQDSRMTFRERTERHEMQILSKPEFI

Potency, active:
COc1cccc(C2c3c(ncn(CCN4CCOCC4)c3=N)Oc3ccc4ccccc4c32)c1 (centres undefined) 439 nM
COc1ccc(C2c3c(ncn(CCN4CCOCC4)c3=N)Oc3ccc4ccccc4c32)cc1OC (centres undefined) 256 nM and 190 nM
CCOC(=O)CC(=O)Nc1ncnc2c1C(c1ccccc1)c1c(ccc3ccccc13)O2 (centres undefined) 616 nM
N=c1c2c(ccn1-c1ccccc1)Oc1ccc3ccccc3c1C2c1ccccc1 (centres undefined) 367 nM
O=C1OC(c2ccccc2)(c2ccccc2)N2CCN(C(=O)NCc3ccc(F)cc3)CC12 (centres undefined) 5.93 nM
N#CC1=C(NC=NCc2ccccc2)Oc2ccc3ccccc3c2C1c1ccccc1 (centres undefined) 322 nM
CCOC(=O)C1CCCN(c2ncnc3c2oc2ccccc23)C1 (centres undefined) 26400 nM
CCC(C)(CCN1CCOCC1)N(Cc1cc2ccccc2n(C)c1=O)C(=O)C1CCCCC1 (centres undefined) 6.54 nM
COc1cccc(C2c3c(ncn(-c4ccccc4)c3=N)Oc3ccc4ccccc4c32)c1 (centres undefined) 266 nM
